Records with an inconclusive call do not appear. Activity calls are given as the source filed them. Unless noted, calls come from the whole dose curve.
Columns and labels:
[1] = Nuclear factor erythroid 2-related factor 2/antioxidant responsive element (Nrf2/ARE) small molecule agonists: qHTS cell viability counter screen in human keratinocytes (AID 1919968; active = well fitted cell-killing curve with a large enough effect in the repeat runs; note: nearly all actives have a fitted effect of over 55% in size; note: potency is the fitted concentration of half-maximal effect)
In short: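 Fluorescence read-out from CellTiter-Fluor after 1 h at 37 C. Wells held HaCaT-derived ARE-luciferase reporter cells (1,500/well) treated 23 h with DMSO-dissolved compounds. Run in the same wells as the luciferase agonist read.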

[2] = Nuclear factor erythroid 2-related factor 2/antioxidant responsive element (Nrf2/ARE) small molecule agonists: luciferase reporter gene qHTS assay in human keratinocytes (AID 1919969); note: nearly all actives have a fitted effect of over 35% in size
[3] = biological target: Gonadotropin-releasing hormone receptor (Homo sapiens) (UniProt P30968); assay: Human gonadotropin-releasing hormone receptor (GnRHR) small molecule agonists, calcium flux assay in GnRHR-HEK293 cells (AID 1920063); note: nearly all actives have a fitted effect of over 35% in size
Chain of Gonadotropin-releasing hormone receptor (Homo sapiens) (P30968 whole entry, looked up): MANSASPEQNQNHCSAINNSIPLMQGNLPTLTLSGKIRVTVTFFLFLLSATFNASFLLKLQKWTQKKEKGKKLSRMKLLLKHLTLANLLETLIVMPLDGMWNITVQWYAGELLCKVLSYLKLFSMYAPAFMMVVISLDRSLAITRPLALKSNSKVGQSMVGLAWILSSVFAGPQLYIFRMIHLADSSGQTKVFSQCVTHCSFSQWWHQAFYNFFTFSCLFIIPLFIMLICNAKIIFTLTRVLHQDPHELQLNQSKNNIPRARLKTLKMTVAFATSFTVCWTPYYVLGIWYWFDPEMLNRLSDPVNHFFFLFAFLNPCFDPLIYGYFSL
In short: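 Calcium-dye fluorescence, Ex/Em=480/540, recorded every 1 sec over 3 min after compound addition to GnRHR-HEK293 cells. Cells had been seeded 18 hours earlier and dye-loaded for 1 hour at 37 C. Fifteen concentrations, triplicates.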

[4] = G protein-coupled receptor (GPCR) small molecule agonists, calcium flux assay: HEK293 wild type cell line counter screen (AID 1920065)
In short: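 Agonist mode; 18 h seeding at 37 C, 1 h dye load at 37 C; compounds pinned from DMSO, ATP as positive control; kinetic fluorescence 480/540 nm, 3 min, 1 s reads; 15 concentrations, triplicate.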

[5] = p53 small molecule agonists, cell-based qHTS assay with human liver microsomes (AID 1963577)
In short: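 p53RE-bla reporter cells were pre-incubated 5 h at 37 C, then treated with compounds plus human liver microsomes (0.5 mg/mL final) and NADPH (0.5 mg/mL final) for 16 h at 37 C. Beta-lactamase activity was read by LiveBLAzer fluorescence after 2 h at room temperature.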

[6] = p53 small molecule agonists, cell-based qHTS assay with rat liver microsomes (AID 1963578)
In short: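 p53RE-bla cells were exposed to compounds together with rat liver microsomes (0.5 mg/mL final) and NADPH (0.5 mg/mL final) for 16 h at 37 C, then read by LiveBLAzer beta-lactamase fluorescence after 2 h at room temperature.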

[7] = p53 small molecule agonists, cell-based qHTS assay with human liver microsomes: qHTS cell viability counter screen (AID 1963579); note: nearly all actives have a fitted effect of over 45% in size
In short: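 p53RE-bla cells (4,000/well) were pre-incubated 5 h at 37 C, then given compounds in DMSO plus human liver microsomes (0.5 mg/mL final) and NADPH (0.5 mg/mL final) for 16 h at 37 C. Viability was read by CellTiter-Glo luminescence.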

[8] = p53 small molecule agonists, cell-based qHTS assay with rat liver microsomes: qHTS cell viability counter screen (AID 1963580); note: nearly all actives have a fitted effect of over 45% in size
In short: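 Luminescent ATP readout (CellTiter-Glo, 30 min at room temperature) reports viability of p53RE-bla HCT-116 cells after 16 h at 37 C with test compounds under metabolic activation by rat liver microsomes and NADPH at 0.5 mg/mL final each.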

[9] = p53 small molecule agonists, cell-based qHTS assay: qHTS cell viability counter screen (AID 1963581); note: nearly all actives have a fitted effect of over 45% in size
In short: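 Cytotoxicity read-out: ATP-based luminescence (CellTiter-Glo, 30 min RT) measured in the same wells as the p53 reporter assay, HCT-116 p53RE-bla cells, 16 h compound exposure at 37 C.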

[10] = biological target: 5-hydroxytryptamine receptor 2A (Homo sapiens) (UniProt P28223); assay: 5-hydroxytryptamine receptor 2A (HTR2A) small molecule agonists, cell-based qHTS assay (AID 1963587); note: nearly all actives have a fitted effect of over 30% in size
Chain of 5-hydroxytryptamine receptor 2A (Homo sapiens) (P28223 whole entry, looked up): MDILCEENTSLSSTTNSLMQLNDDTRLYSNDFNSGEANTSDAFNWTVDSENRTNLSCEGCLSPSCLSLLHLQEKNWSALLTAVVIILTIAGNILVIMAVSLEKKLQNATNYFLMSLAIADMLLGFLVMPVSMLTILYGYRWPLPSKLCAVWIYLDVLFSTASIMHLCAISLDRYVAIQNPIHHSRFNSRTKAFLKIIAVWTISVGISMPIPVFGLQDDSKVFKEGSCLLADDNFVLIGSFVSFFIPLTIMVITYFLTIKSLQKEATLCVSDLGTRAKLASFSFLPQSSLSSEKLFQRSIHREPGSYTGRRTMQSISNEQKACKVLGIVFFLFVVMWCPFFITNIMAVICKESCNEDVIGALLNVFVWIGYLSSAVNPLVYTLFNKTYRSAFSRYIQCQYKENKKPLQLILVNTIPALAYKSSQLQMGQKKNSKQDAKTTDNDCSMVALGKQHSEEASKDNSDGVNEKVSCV
In short: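 HTR2A-CHO cells, plated 18 h at 37 C/5% CO2, dye-loaded 1 h at 37 C; compounds in DMSO added by pin tool (agonist mode). Intracellular calcium flux read as kinetic fluorescence on FDSS over 2 min at 1 s intervals.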

[11] = biological target: Muscarinic acetylcholine receptor M1 (Homo sapiens) (UniProt P11229); assay: Cholinergic receptor muscarinic 1 (CHRM1) small molecule agonists, cell-based qHTS assay (AID 1963589); note: nearly all actives have a fitted effect of over 35% in size
Chain of Muscarinic acetylcholine receptor M1 (Homo sapiens) (P11229 whole entry, looked up): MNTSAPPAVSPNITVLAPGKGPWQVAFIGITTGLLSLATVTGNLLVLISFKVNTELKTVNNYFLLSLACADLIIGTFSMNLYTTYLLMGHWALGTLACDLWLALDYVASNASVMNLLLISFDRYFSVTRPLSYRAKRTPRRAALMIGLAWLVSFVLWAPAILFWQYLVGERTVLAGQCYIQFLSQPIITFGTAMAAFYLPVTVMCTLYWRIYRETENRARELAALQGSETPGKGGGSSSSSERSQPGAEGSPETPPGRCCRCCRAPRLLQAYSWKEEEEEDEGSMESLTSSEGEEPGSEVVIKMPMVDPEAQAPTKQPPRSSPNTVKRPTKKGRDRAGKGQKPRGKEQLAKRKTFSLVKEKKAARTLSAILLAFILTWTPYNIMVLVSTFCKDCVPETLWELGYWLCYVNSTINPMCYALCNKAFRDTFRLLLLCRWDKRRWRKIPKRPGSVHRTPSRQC
In short: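 Calcium flux read-out: kinetic fluorescence at 1 sec intervals after pin-tool compound addition to dye-loaded CHRM1-CHO cells (human M1). Agonist mode; 15 concentrations tested in triplicate independent runs.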

[12] = cAMP Responsive Elements (CRE) small molecule agonists, cell-based qHTS assay (AID 1963590)
In short: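 Beta-lactamase reporter readout: LiveBLAzer B/G FRET substrate, 2 h at room temperature, added after 3 h compound treatment of CRE-bla HEK 293T cells at 37 C/5% CO2.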

[13] = cAMP Responsive Elements (CRE) small molecule antagonists, cell-based qHTS assay (AID 1963591; active = well fitted inhibition curve with a large enough effect in the signal ratio in the repeat runs, not every such curve was filed as active; the % refers to the signal ratio)
In short: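 HEK293T CRE-bla; 18 h preincubation; compound pin-transfer; NKH477 0.25 uM final, 3 h, 37 C; LiveBLAzer FRET substrate 2 h RT.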

[14] = biological target: Beta-2 adrenergic receptor (Homo sapiens) (UniProt P07550); assay: Adrenergic beta2 receptor (ADRB2) small molecule antagonists, cell-based qHTS assay (AID 1963592); note: series mostly up to about 92 µM; nearly all actives have a fitted effect of over 50% in size
Chain of Beta-2 adrenergic receptor (Homo sapiens) (P07550 whole entry, looked up): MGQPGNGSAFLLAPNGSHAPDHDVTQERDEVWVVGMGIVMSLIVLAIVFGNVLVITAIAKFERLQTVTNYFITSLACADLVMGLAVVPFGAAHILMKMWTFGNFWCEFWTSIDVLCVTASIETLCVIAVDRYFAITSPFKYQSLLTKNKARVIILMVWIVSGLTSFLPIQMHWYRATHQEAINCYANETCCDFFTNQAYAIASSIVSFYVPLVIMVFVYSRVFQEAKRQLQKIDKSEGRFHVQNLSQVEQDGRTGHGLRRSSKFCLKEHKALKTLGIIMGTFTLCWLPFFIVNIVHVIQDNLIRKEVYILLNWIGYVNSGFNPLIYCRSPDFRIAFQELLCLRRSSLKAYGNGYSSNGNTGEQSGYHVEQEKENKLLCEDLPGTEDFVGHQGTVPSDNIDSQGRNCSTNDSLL
In short: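 Assay format: CHO-ADRB2 cells, 18-20hr seeding at 37C/5% CO2, then compound plus 1nM isoproterenol agonist mix for 0.5hr RT. Homogeneous time-resolved fluorescence cAMP detection after 1hr, expressed as 665/615 nm ratio.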

[15] = biological target: Beta-2 adrenergic receptor (Homo sapiens) (UniProt P07550); assay: Adrenergic beta2 receptor (ADRB2) small molecule agonists, cell-based qHTS assay (AID 1963593);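 note: CHO cells stably overexpressing human ADRB2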
In short: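 CHO cells stably over-expressing ADRB2 were plated overnight at 37C, then dosed with compounds plus a stimulation mix containing 100uM IBMX and 25uM Ro-20-1724 for 0.5hr at room temperature. cAMP was measured by HTRF competition, 1hr.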

[16] = biological target: D(2) dopamine receptor (Homo sapiens) (UniProt P14416); assay: Dopamine D2 receptor (DRD2) small molecule agonists, cell-based qHTS assay (AID 1963594); note: nearly all actives have a fitted effect of over 35% in size
Chain of D(2) dopamine receptor (Homo sapiens) (P14416 whole entry, looked up): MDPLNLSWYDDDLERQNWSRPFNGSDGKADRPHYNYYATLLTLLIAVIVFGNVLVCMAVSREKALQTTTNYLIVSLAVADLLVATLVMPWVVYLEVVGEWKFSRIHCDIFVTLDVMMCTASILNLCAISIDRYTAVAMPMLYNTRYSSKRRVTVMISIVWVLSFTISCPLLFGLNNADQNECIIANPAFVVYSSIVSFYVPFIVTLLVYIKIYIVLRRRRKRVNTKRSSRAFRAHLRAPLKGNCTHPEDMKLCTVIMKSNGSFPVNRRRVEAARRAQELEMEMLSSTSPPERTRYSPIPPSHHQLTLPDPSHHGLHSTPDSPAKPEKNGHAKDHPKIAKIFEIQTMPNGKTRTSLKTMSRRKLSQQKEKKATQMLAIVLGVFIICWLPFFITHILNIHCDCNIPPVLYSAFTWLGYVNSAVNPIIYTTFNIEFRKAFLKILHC
In short: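 HEK293 cells stably expressing DRD2 were cultured 24 h at 37 C, then given Ro20-1724 (0.1 mM final) and compounds for 10 min at room temperature. NKH477 (200nM) was then added for 30 min. cAMP was read by HTRF.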

[17] = p53 small molecule agonists, cell-based qHTS assay (AID 1963582; active = well fitted activation curve with a large enough effect in the signal ratio in the repeat runs, not every such curve was filed as active; the % refers to the signal ratio)
In short: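 Fluorescence intensity read-out of a beta-lactamase reporter under a p53 response element. Cells were exposed to DMSO-dissolved compounds for 16 h at 37 C, then developed with FRET substrate for 2 h at RT.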

[18] = biological target: 5-hydroxytryptamine receptor 2A (Homo sapiens) (UniProt P28223); assay: 5-hydroxytryptamine receptor 2A (HTR2A) small molecule antagonists, cell-based qHTS assay (AID 1963586); note: nearly all actives have a fitted effect of over 45% in size; note: potency is the fitted concentration of half-maximal effect
In short: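 CHO cells stably expressing human HTR2A were plated for 18 h at 37 C, then loaded with calcium dye for 1 h. Compounds were preincubated 5 min at room temperature before DOI (4 nM solution) was added. Kinetic fluorescence was read for 3 min.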

[19] = biological target: Muscarinic acetylcholine receptor M1 (Homo sapiens) (UniProt P11229); assay: Cholinergic receptor muscarinic 1 (CHRM1) small molecule antagonists, cell-based qHTS assay (AID 1963588); note: nearly all actives have a fitted effect of over 40% in size; note: potency is the fitted concentration of half-maximal effect
In short: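 Compounds were tested at 15 concentrations in three independent runs. Dye-loaded CHRM1-CHO cells were exposed 5 min at room temperature before stimulation by acetylcholine added at 50nM. Intracellular calcium was read kinetically on FDSS for 3 min.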

[20] = biological target: D(2) dopamine receptor (Homo sapiens) (UniProt P14416); assay: Dopamine D2 receptor (DRD2) small molecule antagonists, cell-based qHTS assay (AID 1963595; active = well fitted inhibition curve with a large enough effect in the signal ratio in the repeat runs, with a control signal flat; the % refers to the signal ratio; note: potency is the fitted concentration of half-maximal effect)
In short: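 Antagonism was scored as restored cAMP in HEK293-DRD2 cells. These cells were stimulated with 200 nM NKH477 and 12 nM quinpirole for 30 min at room temperature, in the presence of 0.1 mM Ro20-1724.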
% is set by controls: 0 for no effect and ±100 for the full control effect.

O=C(c1ccco1)N1CCNCC1
inactive: Potency [1] | Potency [2] | Potency [3] | outcome [4] | Potency [5] | Potency [6] | Potency [7] | Potency [8] | Potency [9] | Potency [10] | Potency [11] | Potency [12] | Potency [13] | Potency [14] | Potency [15] | Potency [16]

CCCCCCCCCCCCS(=O)(=O)Cl
inactive: activity change, negative = cytotoxicity [1] -5.52% [at 19 µM] | activity, positive = activation [2] -14% [at 19 µM] | activity change [3] 1.68% [at 11.8 µM, hits give high values] | activation [4] -1.76% [at 11.8 µM] | activation [5] 0.955% [at 13.5 µM] | activation [6] -3.11% [at 13.6 µM] | activity change, negative = cytotoxicity [7] 0.65% [at 13.5 µM] | activity change, negative = cytotoxicity [9] -1.69% [at 13.5 µM] | activation [17] -3.88% [at 13.5 µM] | activity, negative = inhibition [18] 6.87% [at 12.7 µM] | activation [10] 18.9% [at 15.9 µM] | activity, negative = inhibition [19] 0.609% [at 12.6 µM] | activation [11] 0.179% [at 15.8 µM] | activation [12] 1.16% [at 19 µM] | activity change, negative = inhibition [13] -6.5% [at 18.9 µM] | activity change, negative = inhibition [14] -6.85% [at 19 µM] | Potency [15] | activation [16] 0.808% [at 19 µM] | activity change, negative = inhibition [20] -2.33% [at 18.9 µM]

NS(=O)(=O)c1ccc(Cl)c(S(N)(=O)=O)c1
inactive: Potency [1] | Potency [2] | Potency [3] | outcome [4] | Potency [5] | Potency [6] | Potency [7] | Potency [8] | Potency [17] | Potency [18] | Potency [10] | Potency [19] | Potency [11] | Potency [12] | Potency [14] | Potency [15] | Potency [16] | Potency [20]

CCN1CC(CCN2CCOCC2)C(c2ccccc2)(c2ccccc2)C1=O (centres undefined)
inactive: Potency [1] | Potency [2] | Potency [3] | outcome [4] | Potency [5] | Potency [6] | Potency [7] | Potency [8] | Potency [9] | Potency [12] | Potency [13] | Potency [14] | Potency [15] | Potency [16] | Potency [20]

Nc1nc2c(ncn2COCCO)c(=O)[nH]1
inactive: Potency [1] | Potency [2] | Potency [3] | outcome [4] | Potency [5] | Potency [6] | Potency [7] | Potency [8] | Potency [9] | Potency [12] | Potency [13] | Potency [14] | Potency [15] | Potency [16]

C=CC(=O)O
inactive: Potency [1] | Potency [2] | Potency [3] | outcome [4] | Potency [5] | Potency [6] | Potency [7] | Potency [9] | Potency [17] | Potency [18] | Potency [19] | Potency [11] | Potency [12] | Potency [13] | Potency [14] | Potency [16] | Potency [20]

CN1CCN(C2Cc3ccccc3Sc3ccc(Cl)cc32)CC1 (centres undefined)
inactive: Potency [2] | Potency [3] | outcome [4] | Potency [5] | Potency [6] | Potency [7] | Potency [8] | Potency [9] | Potency [13] | Potency [14] | Potency [16]
active: Potency [1] 29800 nM | Potency [18] 41 nM | Potency [19] 65 nM | Potency [20] 133 nM

C/C(=C\C(C)CC(C)CC(C)C)C1CC(=O)OC1=O (centres undefined)
inactive: Potency [1] | Potency [2] | Potency [3] | outcome [4] | Potency [5] | Potency [6] | Potency [7] | Potency [9] | Potency [18] | Potency [10] | Potency [19] | Potency [11] | Potency [12] | Potency [16] | Potency [20]

Reference: PubChem BioAssay (Tox21)
